In the supplement of paper PMC10849652:
The full data set covers some 7,900 targets. This sample favours those with a hit. About 0.6% of all pairs of compound and target were hits.

How the values were obtained:
Assay in all cases: log2 fold change, soluble protein after heating vs DMSO (PISA); higher = thermal stabilisation; K562 cells, 10 uM, 30 min; active = over 0.2 and 3.5 SD of the protein, either way, in both replicates (recomputed)
[1] = compound: C1=CC=C(C=C1)[C@H](COC2=CC3=C(C=C2)NC(=O)N3)NC(=O)C4=CC=CN(C4=O)CC5=CC(=C(C=C5)F)F
Outline: (§1)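 Values are thermal stability changes relative to control samples and are taken from duplicates. They are stated as log2 fold changes. Before quantification by TMTpro 16plex LC-MS/MS with equalised channel sums, K562 cells at 2×10^6 cells/mL were treated with 10 μM compound for 30 min, heated in aliquots for 3 min across 48°C-58°C, pooled, extracted in PBS with 0.5% NP-40 at 4°C, and centrifuged at 21,000xg for 90 min to give the soluble supernatant.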

[2] = compound: CC1=C(SC2=C1C(=N[C@H](C3=NN=C(N32)C)CC(=O)N)C4=CC=C(C=C4)Cl)C
Outline: as §1

[3] = compound: CC1=C2C(=CC=C1)N=C(N(C2=O)C3=CC=CC=C3C)CN4C=NC5=C(N=CN=C54)N
Outline: as §1

[4] = compound: Cc1sc2c(c1C)C(c1ccc(Cl)cc1)=N[C@@H](CC(=O)OC(C)(C)C)c1nnc(C)n1-2
Outline: as §1

[5] = compound: c1ccc([C@@H]2C[C@H]2NC2CCNCC2)cc1
Outline: as §1

Measured: log2 fold change

CPT2 (UniProt P23786)
UniProt P23786, sequence (P23786 whole entry, looked up): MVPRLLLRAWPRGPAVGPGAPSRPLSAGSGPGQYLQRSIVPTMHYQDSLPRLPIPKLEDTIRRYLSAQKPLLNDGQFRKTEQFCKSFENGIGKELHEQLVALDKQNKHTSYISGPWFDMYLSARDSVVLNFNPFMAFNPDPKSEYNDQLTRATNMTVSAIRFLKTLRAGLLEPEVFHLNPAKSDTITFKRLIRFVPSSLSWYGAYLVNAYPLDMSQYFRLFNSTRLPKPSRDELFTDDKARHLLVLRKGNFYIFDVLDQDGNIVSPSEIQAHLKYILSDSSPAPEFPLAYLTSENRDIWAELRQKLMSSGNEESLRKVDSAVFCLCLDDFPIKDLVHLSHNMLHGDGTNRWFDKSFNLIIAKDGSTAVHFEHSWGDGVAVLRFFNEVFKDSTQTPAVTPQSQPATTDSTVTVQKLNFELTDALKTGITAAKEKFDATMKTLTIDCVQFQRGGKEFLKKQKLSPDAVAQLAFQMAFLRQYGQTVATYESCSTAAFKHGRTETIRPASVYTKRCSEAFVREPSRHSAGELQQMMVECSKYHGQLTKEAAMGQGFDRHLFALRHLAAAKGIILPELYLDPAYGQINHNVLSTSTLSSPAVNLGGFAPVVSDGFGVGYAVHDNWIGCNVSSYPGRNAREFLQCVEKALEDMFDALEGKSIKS
inactive: [1] -0.402 | [2] 0.19 | [3] 0.155 | [4] -0.017 | [5] -0.026

CDK5RAP3 isoform 4 (UniProt Q96JB5)
inactive: [1] -0.042 | [2] 0.054 | [3] 0.099 | [4] 0 | [5] -0.05

CNDP2 (UniProt Q96KP4)
inactive: [1] -0.006 | [2] 0.039 | [3] 0.023 | [4] 0.009 | [5] -0.041

CRYM-AS1 (UniProt A6NIL9)
inactive: [1] -0.295 | [2] 0.037 | [3] 0.297 | [4] -0.201 | [5] -0.002

CMTM3 (UniProt Q96MX0)
inactive: [1] -0.179 | [2] -0.001 | [3] -0.056 | [4] 0.044 | [5] 0.081

CD63 (UniProt P08962)
inactive: [1] 0.041 | [2] 0.02 | [3] -0.008 | [4] 0.009 | [5] 0.035

CDC42BPB (UniProt Q9Y5S2)
inactive: [1] -0.114 | [2] -0.031 | [3] 0.009 | [4] 0.025 | [5] -0.004

CDC42BPA isoform 6 (UniProt Q5VT25)
inactive: [1] -0.101 | [2] -0.039 | [3] 0.083 | [4] 0.031 | [5] 0.069

CHKA (UniProt P35790)
UniProt P35790, sequence (P35790 whole entry, looked up): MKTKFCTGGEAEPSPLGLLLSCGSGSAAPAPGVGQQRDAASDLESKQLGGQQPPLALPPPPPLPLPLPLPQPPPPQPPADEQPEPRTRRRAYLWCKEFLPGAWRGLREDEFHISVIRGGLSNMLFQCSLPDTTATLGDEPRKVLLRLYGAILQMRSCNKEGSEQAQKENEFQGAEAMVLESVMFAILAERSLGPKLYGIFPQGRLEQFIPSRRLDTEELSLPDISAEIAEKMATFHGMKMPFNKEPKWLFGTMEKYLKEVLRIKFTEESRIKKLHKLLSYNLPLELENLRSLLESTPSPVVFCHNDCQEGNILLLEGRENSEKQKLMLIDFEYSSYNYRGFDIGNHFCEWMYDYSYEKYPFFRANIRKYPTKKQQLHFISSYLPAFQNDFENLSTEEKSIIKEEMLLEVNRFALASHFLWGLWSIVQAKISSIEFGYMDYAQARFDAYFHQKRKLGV
inactive: [1] -0.055 | [2] -0.023 | [3] 0.124 | [4] -0.004 | [5] 0.19

CDC26 (UniProt Q8NHZ8)
UniProt Q8NHZ8, sequence (Q8NHZ8 whole entry, looked up): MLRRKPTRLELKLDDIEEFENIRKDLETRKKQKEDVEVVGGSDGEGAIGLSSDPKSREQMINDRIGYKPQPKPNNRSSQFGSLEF
inactive: [1] 0.05 | [2] 0.027 | [3] -0.346 | [4] -0.038 | [5] 0.022

COX5A (UniProt P20674)
UniProt P20674, sequence (P20674 whole entry, looked up): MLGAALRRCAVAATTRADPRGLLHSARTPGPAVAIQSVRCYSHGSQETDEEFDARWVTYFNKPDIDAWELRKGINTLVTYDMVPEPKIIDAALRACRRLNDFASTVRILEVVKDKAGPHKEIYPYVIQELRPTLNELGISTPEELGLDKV
inactive: [1] 0.016 | [2] 0.059 | [3] 0.037 | [4] -0.075 | [5] -0.043

CLPP (UniProt Q16740)
inactive: [1] 0.037 | [2] 0.153 | [3] 0.093 | [4] -0.124 | [5] 0.008

C9orf64 (UniProt Q5T6V5)
UniProt Q5T6V5, sequence (Q5T6V5 whole entry, looked up): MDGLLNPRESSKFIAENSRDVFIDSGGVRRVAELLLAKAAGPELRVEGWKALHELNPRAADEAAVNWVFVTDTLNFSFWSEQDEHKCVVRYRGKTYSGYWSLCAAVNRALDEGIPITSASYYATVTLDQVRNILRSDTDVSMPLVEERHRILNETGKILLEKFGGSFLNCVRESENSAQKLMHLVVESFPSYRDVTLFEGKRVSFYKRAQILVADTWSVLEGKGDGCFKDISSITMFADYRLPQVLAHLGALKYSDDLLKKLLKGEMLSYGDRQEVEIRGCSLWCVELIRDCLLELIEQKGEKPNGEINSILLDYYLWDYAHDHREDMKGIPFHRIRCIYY
inactive: [1] -0.15 | [2] 0.054 | [3] 0.097 | [4] 0.052 | [5] -0.066

CPD (UniProt O75976)
UniProt O75976, sequence (O75976 whole entry, looked up): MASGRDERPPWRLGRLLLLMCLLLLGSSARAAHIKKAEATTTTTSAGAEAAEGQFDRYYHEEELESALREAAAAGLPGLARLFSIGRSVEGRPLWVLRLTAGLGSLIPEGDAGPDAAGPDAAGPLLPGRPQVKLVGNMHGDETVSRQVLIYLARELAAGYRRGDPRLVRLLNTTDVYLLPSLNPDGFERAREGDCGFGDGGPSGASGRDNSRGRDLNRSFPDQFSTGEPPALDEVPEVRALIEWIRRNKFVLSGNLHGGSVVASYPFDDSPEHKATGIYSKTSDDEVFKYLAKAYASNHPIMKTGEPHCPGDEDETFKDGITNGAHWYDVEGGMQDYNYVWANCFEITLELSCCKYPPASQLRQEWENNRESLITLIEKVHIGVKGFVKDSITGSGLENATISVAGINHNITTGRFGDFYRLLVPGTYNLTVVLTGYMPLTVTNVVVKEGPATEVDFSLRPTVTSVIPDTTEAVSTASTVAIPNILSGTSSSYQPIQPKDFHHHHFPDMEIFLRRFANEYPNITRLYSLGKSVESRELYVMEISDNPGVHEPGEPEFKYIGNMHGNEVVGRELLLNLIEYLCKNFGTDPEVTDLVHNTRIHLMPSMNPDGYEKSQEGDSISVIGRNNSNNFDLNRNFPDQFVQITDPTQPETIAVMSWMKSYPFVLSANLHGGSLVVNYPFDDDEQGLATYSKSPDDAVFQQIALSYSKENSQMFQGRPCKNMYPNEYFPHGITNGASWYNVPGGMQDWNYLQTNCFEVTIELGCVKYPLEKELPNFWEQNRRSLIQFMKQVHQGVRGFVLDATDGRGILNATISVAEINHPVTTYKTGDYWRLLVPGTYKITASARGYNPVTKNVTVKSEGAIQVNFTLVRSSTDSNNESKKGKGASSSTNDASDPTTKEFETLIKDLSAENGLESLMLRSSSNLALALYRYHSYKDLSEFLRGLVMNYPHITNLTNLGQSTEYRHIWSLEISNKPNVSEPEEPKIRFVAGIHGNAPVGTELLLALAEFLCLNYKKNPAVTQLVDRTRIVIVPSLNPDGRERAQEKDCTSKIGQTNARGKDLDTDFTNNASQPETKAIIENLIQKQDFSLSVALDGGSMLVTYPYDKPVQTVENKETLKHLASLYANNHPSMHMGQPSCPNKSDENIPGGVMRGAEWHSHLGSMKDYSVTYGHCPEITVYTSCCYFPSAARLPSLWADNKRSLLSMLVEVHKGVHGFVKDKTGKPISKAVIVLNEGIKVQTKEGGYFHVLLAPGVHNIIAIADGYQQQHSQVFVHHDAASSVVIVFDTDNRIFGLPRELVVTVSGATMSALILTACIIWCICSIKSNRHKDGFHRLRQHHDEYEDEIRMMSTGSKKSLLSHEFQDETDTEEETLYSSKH
inactive: [1] 0.008 | [2] 0.014 | [3] 0.044 | [4] -0.013 | [5] 0.053

CNOT7 (UniProt Q9UIV1)
inactive: [1] -0.024 | [2] -0.053 | [3] 0.068 | [4] -0.032 | [5] 0.002

CLINT1 isoform 3 (UniProt Q14677)
UniProt Q14677, sequence (Q14677 whole entry, looked up): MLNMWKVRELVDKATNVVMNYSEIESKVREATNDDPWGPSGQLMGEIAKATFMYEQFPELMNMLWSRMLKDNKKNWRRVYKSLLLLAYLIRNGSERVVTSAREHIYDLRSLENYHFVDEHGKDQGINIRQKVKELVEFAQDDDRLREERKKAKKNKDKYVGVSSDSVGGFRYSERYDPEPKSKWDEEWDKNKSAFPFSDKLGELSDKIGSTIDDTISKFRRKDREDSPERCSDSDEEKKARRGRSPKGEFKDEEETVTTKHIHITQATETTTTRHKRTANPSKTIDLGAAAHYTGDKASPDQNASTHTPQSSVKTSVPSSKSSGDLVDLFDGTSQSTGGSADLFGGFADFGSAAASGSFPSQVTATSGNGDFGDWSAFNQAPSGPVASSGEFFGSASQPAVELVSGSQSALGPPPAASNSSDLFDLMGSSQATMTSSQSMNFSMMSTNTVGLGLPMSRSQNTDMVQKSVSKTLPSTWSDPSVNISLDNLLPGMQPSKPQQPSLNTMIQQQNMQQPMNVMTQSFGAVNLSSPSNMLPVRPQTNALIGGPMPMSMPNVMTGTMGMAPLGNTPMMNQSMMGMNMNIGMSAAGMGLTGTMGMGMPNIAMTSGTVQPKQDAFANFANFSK
inactive: [1] 0.053 | [2] -0.039 | [3] -0.01 | [4] 0.046 | [5] 0.044

CHCHD2 (UniProt Q9Y6H1)
inactive: [1] -0.016 | [2] 0.082 | [3] -0.007 | [4] -0.065 | [5] -0.011

CNN2 (UniProt Q99439)
UniProt Q99439, sequence (Q99439 whole entry, looked up): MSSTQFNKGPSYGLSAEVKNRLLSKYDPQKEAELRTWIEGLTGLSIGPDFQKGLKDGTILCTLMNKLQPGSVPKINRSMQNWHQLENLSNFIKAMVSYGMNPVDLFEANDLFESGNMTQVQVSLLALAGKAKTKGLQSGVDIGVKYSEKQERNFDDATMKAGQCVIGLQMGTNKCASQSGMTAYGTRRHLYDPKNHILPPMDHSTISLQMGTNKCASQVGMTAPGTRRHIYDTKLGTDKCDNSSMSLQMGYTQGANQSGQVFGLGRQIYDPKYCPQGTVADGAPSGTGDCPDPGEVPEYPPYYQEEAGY
inactive: [1] -0.061 | [2] 0.011 | [3] 0.039 | [4] 0.007 | [5] 0.01

CLSPN (UniProt Q9HAW4)
inactive: [1] 0.002 | [2] -0.009 | [3] -0.043 | [4] -0.004 | [5] 0.036

CELF2 isoform 3 (UniProt O95319)
UniProt O95319, sequence (O95319 whole entry, looked up): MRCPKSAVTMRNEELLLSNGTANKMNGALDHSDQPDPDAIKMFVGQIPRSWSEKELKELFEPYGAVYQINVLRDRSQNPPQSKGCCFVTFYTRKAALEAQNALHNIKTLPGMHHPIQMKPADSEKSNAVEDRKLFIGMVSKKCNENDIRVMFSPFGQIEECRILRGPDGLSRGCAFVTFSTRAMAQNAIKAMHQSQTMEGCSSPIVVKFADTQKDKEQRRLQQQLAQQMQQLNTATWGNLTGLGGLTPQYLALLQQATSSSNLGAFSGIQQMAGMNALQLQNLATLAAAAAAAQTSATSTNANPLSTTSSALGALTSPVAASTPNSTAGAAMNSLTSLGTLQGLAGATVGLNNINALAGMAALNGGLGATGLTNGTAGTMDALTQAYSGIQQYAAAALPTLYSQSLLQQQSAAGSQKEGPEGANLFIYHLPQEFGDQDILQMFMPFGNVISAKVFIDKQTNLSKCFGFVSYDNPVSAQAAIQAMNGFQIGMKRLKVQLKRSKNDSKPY
inactive: [1] -0.005 | [2] 0.119 | [3] 0.013 | [4] 0.071 | [5] -0.014

CSNK2B (UniProt P67870)
UniProt P67870, sequence (P67870 whole entry, looked up): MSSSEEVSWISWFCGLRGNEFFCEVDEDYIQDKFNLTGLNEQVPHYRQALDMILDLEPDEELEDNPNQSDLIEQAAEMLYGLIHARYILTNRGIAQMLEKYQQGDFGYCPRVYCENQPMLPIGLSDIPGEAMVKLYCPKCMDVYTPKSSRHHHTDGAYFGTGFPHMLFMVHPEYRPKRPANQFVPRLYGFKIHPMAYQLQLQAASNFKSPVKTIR
inactive: [1] -0.047 | [2] 0.043 | [3] 0 | [4] -0.028 | [5] 0.018

COX5B (UniProt P10606)
UniProt P10606, sequence (P10606 whole entry, looked up): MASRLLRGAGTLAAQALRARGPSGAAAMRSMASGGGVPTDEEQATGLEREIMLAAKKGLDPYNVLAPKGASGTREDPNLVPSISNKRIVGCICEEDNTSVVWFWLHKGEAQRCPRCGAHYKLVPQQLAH
inactive: [1] 0.015 | [2] 0.104 | [3] -0.006 | [4] -0.126 | [5] -0.099

COX7B (UniProt P24311)
UniProt P24311, sequence (P24311 whole entry, looked up): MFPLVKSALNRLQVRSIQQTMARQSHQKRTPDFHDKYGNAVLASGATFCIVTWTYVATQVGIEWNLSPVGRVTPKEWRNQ
inactive: [1] -0.003 | [2] 0.001 | [3] 0.063 | [4] -0.018 | [5] 0.018

CS (UniProt O75390)
inactive: [1] -0.043 | [2] 0.089 | [3] 0.053 | [4] -0.015 | [5] -0.016
